Bioassay records deposited in PubChem by National Center for Advancing Translational Sciences (NCATS).
TrxR1 substrate: substrates of rat thioredoxin reductase 1; O89049; purified TrxR1 substrate turnover, NADPH consumption readout; Potency, µM (doses to about 114 µM), for the others: at the highest dose activity change, negative = substrate turnover; 390,000 compounds, 0.01% hits; further: potency means the concentration at half of the fitted maximal effect; nearly all actives have a fitted effect of over 50% in size
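Rat TrxR1, dispensed at 90 nM, was prereduced with 400 uM NADPH (final) for 5 min at ~22 deg C, then incubated with compound 15 min before 400 uM selenite. A first-read NADPH fluorescence drop versus no-compound background flagged substrates.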
Coupling enz: inhibits coupling enzyme system, counter-screen for aldolase hits | coupling enzyme system counterscreen, AmpLite Red fluorescence | activity change, negative = inhibition, % at 58.2 µM, hits read low | 290,000 compounds, 0.67% hits; in the data active means activity change below about -30%
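Counterscreen lacking aldolase: glyceraldehyde-3-phosphate coupling-enzyme reagent preincubated 10 min at RT with compound (at 57.5 uM final), then substrate/coupling system with AmpLite Red added; fluorescence read at 525/598 nm after 20 min RT.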
USP1 inh: inhibitors of human USP1/UAF1 deubiquitinase; recombinant USP1/UAF1, Ub-Rhodamine cleavage fluorescence; Potency, µM (series often up to 57.1 µM), without a hit: at the top dose activity change, negative = inhibition, usual class: inhibitors; 390,000 compounds, 0.23% hits; further: potency means the concentration at half of the fitted maximal effect; nearly all actives have a fitted effect of over 60% in size
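USP1/UAF1 complex (1 nM) preincubated 15 min at room temperature with compound, then Ub-Rho substrate (150 nM final) added. Kinetic fluorescence at 480/540 nm over 6 reads at 60 s intervals; 50 mM HEPES pH 7.8, 0.5 mM EDTA, 0.1 mg/ml BSA, 1 mM TCEP, 0.01% Tween-20.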
GALK inhibitor: galactokinase (human) inhibition; Potency, µM (series often up to 57.5 µM), inactives show at the highest dose activity change, negative = inhibition, usual class: inhibitors; P51570; 270,000 compounds, 0.007% hits; Purified GALK, Kinase-Glo residual ATP luminescence; further: potency means the concentration at half of the fitted maximal effect
Target sequence (P51570 whole entry, looked up): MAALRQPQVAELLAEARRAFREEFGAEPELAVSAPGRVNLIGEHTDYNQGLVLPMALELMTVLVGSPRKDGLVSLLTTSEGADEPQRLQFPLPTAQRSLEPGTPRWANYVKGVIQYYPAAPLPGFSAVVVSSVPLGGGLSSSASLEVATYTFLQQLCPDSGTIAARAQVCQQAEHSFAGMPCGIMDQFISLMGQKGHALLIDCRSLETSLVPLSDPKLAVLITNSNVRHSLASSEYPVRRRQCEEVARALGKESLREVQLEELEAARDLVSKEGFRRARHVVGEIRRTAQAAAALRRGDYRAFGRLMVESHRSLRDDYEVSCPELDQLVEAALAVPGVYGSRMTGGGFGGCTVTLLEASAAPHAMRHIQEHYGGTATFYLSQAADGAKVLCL
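5 nM enzyme, 35 uM ATP, 100 uM galactose, 20 mM HEPES pH8.0, 5 mM MgCl2; 1 h RT; residual ATP by Kinase-Glo Plus luminescence, qHTS format.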
TrxR1 inh: blocks rat thioredoxin reductase 1. AID 588453. Potency, µM (titrated, usually from 114 µM), without a hit: at the highest dose activity change, negative = inhibition, most hits filed as inhibitors. 390,000 compounds, 1% hits. O89049. recombinant rTrxR1, NADPH fluorescence consumption, selenite substrate; further: potency means the concentration at half of the fitted maximal effect; nearly all actives have a fitted effect of over 65% in size
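Rat TrxR1 (90 nM in the dispensed reagent) was pre-reduced with 400 uM NADPH for 5 min at room temperature, then incubated with compound for 15 min. After 400 uM selenite was added, NADPH fluorescence (Ex 340/Em 450 nm) was followed for 8 min.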
The depositor's hits bear a star; i = inactive; ? = inconclusive; · = not tested or not shown; ! = repeats disagree; [ ] = dose if it differs, or a comment. In the library only some 1.5% were active in any assay of this set; here they are far more common. Unless noted, the call rests on the fitted dose curve; in most records, active means well fitted curve in the direction sought with a large enough effect; inconclusive means small, poorly fitted or top-dose-only effect, or another doubt; inactive means no such curve, though single readings can be large; an effect the other way counts as inactive or inconclusive. On the % scale 0 is the no-effect control and ±100 the full control effect.

SMILES | TrxR1 substrate | Coupling enz | USP1 inh | GALK inhibitor | TrxR1 inh
Nc1c(Br)cc(/C=C2\C=Cc3ccccc32)cc1Br | 3.9%[0.0914 µM] | · | · | · | -7.5%
COc1cc([C@@H]2Oc3cc([C@H]4Oc5cc(O)cc(O)c5C(=O)[C@H]4O)ccc3O[C@H]2CO)ccc1O | · | 0.6 | · | · | ·
Cc1ccc2ncnc(NCc3ccco3)c2c1 | -3.8% | · | · | · | 79.4µM*
Cc1ccc(S(=O)(=O)N/N=C2/CC(=O)CC(C)(C)C2)cc1[N+](=O)[O-] | -2.7% | -1.2 | -19.9% | 5.8% | 39.8µM*
CCCCCCCCNS(=O)(=O)CCNCCCC | -5.5% | · | -20.4% | · | -14.5%
NCCCC[C@H](NC(=O)[C@@H]1CCCN1C(=O)[C@H](CO)NC(=O)[C@H](CC(=O)O)NC(=O)CNC(=O)[C@H](CCCN=C(N)N)NC(=O)CN)C(=O)O | · | 0.2 | · | · | ·
CC1CCC(NC(=O)C2COc3ccccc3O2)CC1 (stereo not given) | 2.5% | · | 0.1% | · | -21.5%
COc1ccc(C2N=C(Nc3nc4ccccc4o3)NC3=C2C(=O)CC(C)(C)C3)cc1 (stereo not given) | 9.7% | · | · | · | -11.6%
COc1ccc(C2=CC3=C(Br)C(=O)C(C)(OC(=O)c4cccs4)C(=O)C3=CO2)cc1 (stereo not given) | -12.5% | -0.3 | 35.5µM* | · | 50.1µM*
Cc1cc(N(C)C)cc(C)c1C=O | -16.1% | · | · | · | ?
CSc1oc(-c2ccc(F)cc2)nc1S(=O)(=O)c1ccccc1 | -3.7% | 1.4 | -11.8% | 0.5% | 12.5%
COc1ccc(-c2cc(-c3ccco3)[nH]c(=O)c2C#N)cc1OC | 45.7% | -17.1 | -24.8% | -1.8% | 15.8µM*
Cc1ccc2c(c1)C1C=CCC1C(C(=O)O)N2 (stereo not given) | · | -3.1 | · | · | ·
CCOC(=O)C1CCCN(C2=C(NS(=O)(=O)c3ccc(Br)cc3)C(=O)c3ccccc3C2=O)C1 (stereo not given) | -2.2% | -37.5* | ? | 2.4% | 19.9%
O=S(=O)(c1ccc2ccccc2c1)N1CCN(c2nc(-c3ccccc3)nc3ccccc23)CC1 | 0.7% | · | · | · | 7.5%
O=C(O)/C=C/C(=O)c1ccc2c(c1)NC(=O)CO2 | -2.8%[57.1 µM] | 1.7 | -17.4% | 0.8% | 2.82µM*
COc1ccc(C2=Nn3c(nnc3-c3cc(OC)ccc3OC)SC2)c(OC)c1 | · | 1.4 | · | · | ·
COc1ccccc1C1=Nn2c(nnc2-c2ccccc2O)SC1 | · | 0.6 | · | · | ·
N#C/C(=C\c1ccc([N+](=O)[O-])o1)C(=O)Nc1ccc(F)cc1 | 7.2% | -16.7 | -23.5% | 2.1% | 3.16µM*
N#CC1=C(N)SC(N)=C(C#N)C1c1ccc([N+](=O)[O-])cc1 | -0.5% | -11.4 | -13.0% | -3.3% | 50.1µM*
COc1c(O)cc2oc3cc(O)c(CC=C(C)C)c(O)c3c(=O)c2c1CC=C(C)C | · | -4.7 | · | · | ·
CCOC(=O)CCCC(=O)N1CCN(/[N+]([O-])=N/Oc2ccc([N+](=O)[O-])cc2[N+](=O)[O-])CC1 | -6.2% | · | · | · | 15.8µM*
COc1ccc2c(c1OC)C(=O)N1c3ccccc3C(=O)N(Cc3ccco3)C21 (stereo not given) | 1.1% | · | · | · | 39.8µM*
O=C(COC(=O)c1cc(Cl)ccc1[N+](=O)[O-])NC1CC1 | 4.1% | · | -23.7% | · | 13.3%
CCCCc1cc(=O)oc2c(CN3CCCC3)c(O)c(Cl)cc12 | i | -1.6 | -23.2% | 0.3% | ?
SMILES | TrxR1 substrate | Coupling enz | USP1 inh | GALK inhibitor | TrxR1 inh
COc1ccccc1CNC(=O)CSc1ccc(C)cc1 | -1.6% | -30.2* | -7.2% | 0.7% | 5.4%
O/N=C(/CI)c1ccc2ccccc2c1 | 3.4% | · | · | · | ?
N#C/C(=C\c1cc(Cl)cc(Cl)c1O)C(=O)NC1CCCCC1 | -15.1% | 0.9 | -16.6% | 2.3% | 79.4µM*
Cc1nc(NC(=O)COC(=O)/C=C/c2ccco2)c(Cl)cc1Cl | 4.3% | · | -14.3% | · | 39.8µM*
O=C(CC(Nc1ccc(F)cc1)C(=O)OCC(=O)c1cccs1)c1ccccc1 (stereo not given) | -1.3% | -1.2 | -25.3% | 1.6% | 25.1µM*
Cc1ccc2c(c1)c1c3n2CCN(C(=O)CCl)C3CCC1 (stereo not given) | 10.4% | 0.1 | -25.0% | -5.7% | 7.94µM*
